{"source": "PubChem BioAssay AID431", "about": "(Sanford-Burnham Center for Chemical Genomics, 2006)", "note": "Among all 63,000 compounds or so, about 1,100 (1.7%) were called active. What follows is part of a selection rich in actives, with near analogues and random picks from the rest. Entries with a potency or affinity are not part of this list. Unmarked numbers belong to inactive results.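 The calls were made as follows: active = compounds whose percent cytotoxicity in the single-dose primary screen, scaled between solvent and toxic-drug controls, exceeds 50; inactive = the rest.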"}
{"test": "viability loss of HPDE-C7K cells – cell-based, fluorescence, HTS, primary screen (AID 431);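 also: 0% = DMSO solvent wells and 100% = doxorubicin-treated wells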", "details": "HPDE-C7K KRASV12 cells, Alamar Blue viability, 48 h; at 10 µM; active compounds read high"}
{"smiles": "Cc1ccc(-c2cc(-c3cccc(F)c3)n[nH]2)c(O)c1", "cytotoxicity": "10.8%"}
{"smiles": "Cc1ccc(Cl)cc1N1CCN(C(=O)c2cc3c(=O)n(C)c4ccccc4c3n2C)CC1", "cytotoxicity": "38.6%"}
{"smiles": "COc1cccc(N2CCN(C(=O)CCn3c(=S)[nH]c4cc5c(cc4c3=O)OCO5)CC2)c1", "cytotoxicity": "-4.3%"}
{"smiles": "O=C(NCC1CCCO1)c1csc2c1CCCCC2", "note": "(stereo unspecified)", "cytotoxicity": "-11.1%"}
{"smiles": "CSC1=C(C#N)C(C)C2=C(CC(C)(C)CC2=O)N1", "note": "(stereo unspecified)", "cytotoxicity": "-15.4%"}
{"smiles": "CCc1ccc2[nH]c(=O)c(CN(CCO)C(=O)NCc3ccccc3)cc2c1", "cytotoxicity": "-4.1%"}
{"smiles": "COc1cc(NC(=O)c2ccc(COc3ccccc3Br)o2)cc(OC)c1OC", "cytotoxicity": "68.9% (active)"}
{"smiles": "Nc1nnc(N2CCCCC2)s1", "cytotoxicity": "-11.2%"}
{"smiles": "Cc1ccc2nc(SCC(=O)O)nc(C)c2c1", "cytotoxicity": "-14.7%"}
{"smiles": "CCCCNC(=O)c1ccccc1C(=O)NCCCC", "cytotoxicity": "-2.3%"}
{"smiles": "CCCOc1ccccc1C1CC(=O)Nc2cc3c(cc21)OCCO3", "note": "(stereo unspecified)", "cytotoxicity": "73.4% (active)"}
{"smiles": "COc1ccc2c(c1)c1ncnc(N3CCN(Cc4ccc5c(c4)OCO5)CC3)c1n2C", "cytotoxicity": "43.1%"}
{"smiles": "O=C(C1CCN(S(=O)(=O)Cc2ccccc2)CC1)N1CCN(c2ncccn2)CC1", "cytotoxicity": "11.4%"}
{"smiles": "CCCN1Cc2cccc(C(=O)Nc3cc(OC)cc(OC)c3)c2C1=O", "cytotoxicity": "16.6%"}
{"smiles": "CCn1c(SCC(=O)Nc2ccc(C(=O)OC)cc2)nnc1-c1cccs1", "cytotoxicity": "-8.2%"}
{"smiles": "O=S(=O)(NCCSc1nnc(-c2ccco2)n1-c1ccccc1)c1ccccc1", "cytotoxicity": "-7.3%"}
{"smiles": "CCCc1cc(=O)[nH]c(SCC(=O)c2cc(C)n(CCOC)c2C)n1", "cytotoxicity": "1.9%"}
{"smiles": "O=C(CSc1nnc(SCc2ccc(Cl)cc2)s1)N1CCN(C(=O)c2ccco2)CC1", "cytotoxicity": "-15.2%"}
{"smiles": "COc1ccc(-c2noc(COc3ccc(C)c(C)c3)n2)cc1OC", "cytotoxicity": "4.5%"}
{"smiles": "Nc1c(C(=O)NCC2CCCO2)c2nc3ccccc3nc2n1-c1ccccc1", "note": "(stereo unspecified)", "cytotoxicity": "10.6%"}
{"smiles": "Oc1ccccc1-c1nc(NCC2CCCO2)c2ccccc2n1", "note": "(stereo unspecified)", "cytotoxicity": "50.1% (active)"}
{"smiles": "OCCN(Cc1ccccc1)Cc1ccccc1F", "cytotoxicity": "-13.3%"}
{"smiles": "CCOC(=O)c1ccc(NC(=O)NC(C)C2CCCO2)cc1", "note": "(stereo unspecified)", "cytotoxicity": "-0.2%"}
{"smiles": "Brc1ccc(-c2nnc(-c3ccccc3Br)o2)cc1", "cytotoxicity": "-2.3%"}
{"smiles": "Cn1cccc1C(C(=O)NC1CCCCC1)N(C(=O)Cc1cccs1)C1CC1", "note": "(stereo unspecified)", "cytotoxicity": "-22.4%"}
{"smiles": "O=C(NCc1ccccc1Cl)C1CCN(S(=O)(=O)N2CCCCC2)CC1", "cytotoxicity": "-3.6%"}
{"smiles": "N#C/C(=C(/O)COC(=O)c1ccc2c(c1)OCCO2)c1nc2ccccc2[nH]1", "cytotoxicity": "17.6%"}
{"smiles": "O=C(c1c(Cl)nc2sccn12)N(C(=O)c1c(Cl)nc2sccn12)c1ccc(Cl)cn1", "cytotoxicity": "16%"}
{"smiles": "COc1ccc(N2CSC3=C(C#N)C(c4ccc(OC)c(OC)c4)CC(=O)N3C2)c(OC)c1", "note": "(stereo unspecified)", "cytotoxicity": "-12%"}
{"smiles": "CCOC(=O)c1sc2nc(NC(=O)C(C)(C)C)sc2c1C", "cytotoxicity": "2.1%"}
{"smiles": "Cc1ccc(S(=O)(=O)Nc2ccc3c(c2)nc2n3CCN(Cc3ccccc3)C2)cc1", "cytotoxicity": "6.9%"}
{"smiles": "COc1ccc(C(=O)OCCN2C(=O)c3ccccc3C2=O)cc1", "cytotoxicity": "1.1%"}
{"smiles": "C=CCOc1nc2c(c(=O)n(Cc3ccc(Cl)cc3)c(=O)n2C)n1C", "cytotoxicity": "-0.2%"}
{"smiles": "COc1ccc(-c2cnc(SCC(=O)Nc3cc(C)on3)n2Cc2ccco2)cc1", "cytotoxicity": "0.3%"}
{"smiles": "N#CC1=C(N)Oc2c(ccc3cccnc23)C1c1cccnc1", "note": "(stereo unspecified)", "cytotoxicity": "42.1%"}
{"smiles": "O=C(NCc1ccccn1)c1cn(CCc2ccccc2)nn1", "cytotoxicity": "-5%"}
{"smiles": "O=C(NCc1ccccc1)N1CCN(c2ccc(Cl)c(Cl)c2)CC1", "cytotoxicity": "-1.9%"}
{"smiles": "CCOc1ccc(Nc2cc(C)nc(N3CCOCC3)n2)cc1", "cytotoxicity": "-19.5%"}
{"smiles": "CCn1c(=O)c(C(=O)NCCCO)c(O)c2ccccc21", "cytotoxicity": "70.7% (active)"}
{"smiles": "O=C1c2ccccc2NC(c2ccccc2)N1Cc1ccco1", "note": "(stereo unspecified)", "cytotoxicity": "-5.8%"}
{"smiles": "COC(=O)c1ccc(CSc2nc3scc(-c4cccs4)c3c(=O)[nH]2)o1", "cytotoxicity": "50.4% (active)"}
{"smiles": "N#Cc1c(N)oc(-c2ccccc2)c1-c1ccccc1", "cytotoxicity": "-9.5%"}
{"smiles": "O=C1c2ccccc2-c2onc3ccc(NCc4ccco4)c1c23", "cytotoxicity": "51.6% (active)"}
{"smiles": "O=C(Cn1cccc1)Nc1ccc(F)cc1F", "cytotoxicity": "1%"}
{"smiles": "Cc1nnc2n1NC(c1ccc(Cl)cc1)C(C(=O)N1CCC(C)CC1)S2", "note": "(stereo unspecified)", "cytotoxicity": "-14.7%"}
{"smiles": "O=C(NC1CCCCC1)N1CCCCCCC1", "cytotoxicity": "-4.9%"}
{"smiles": "CS(=O)(=O)N1CCC(NC(=O)Cc2ccccc2)CC1", "cytotoxicity": "-2.1%"}
{"smiles": "Cc1cc2n(n1)C(c1ccccc1Cl)Nc1ccccc1-2", "note": "(stereo unspecified)", "cytotoxicity": "18.6%"}
{"smiles": "COc1cc2c(cc1NC(=O)CCCN1C(=O)CCC1=O)oc1ccccc12", "cytotoxicity": "15.2%"}
{"smiles": "COc1ccc(-c2nc3ccccc3s2)cc1O", "cytotoxicity": "-3.4%"}
{"smiles": "CCC(C(=O)c1ccc(O)cc1)c1ccccc1", "note": "(stereo unspecified)", "cytotoxicity": "18.5%"}
{"smiles": "c1ccc(CN2CCN(c3ncnc4c3[nH]c3ccccc34)CC2)cc1", "cytotoxicity": "119% (active)"}
{"smiles": "Cc1cc(C)c2ccc(C)[n+]([O-])c2c1O", "cytotoxicity": "-6.5%"}
{"smiles": "COc1ccc(Cl)c(Cn2c(NCCCN(C)C)nc3c2c(=O)n(C)c(=O)n3C)c1", "cytotoxicity": "-1.8%"}
{"smiles": "CCc1noc(C)c1C(=O)Nc1sc(C(=O)N(C)C)c(C)c1C(=O)OC", "cytotoxicity": "2.3%"}
{"smiles": "CCOC(=O)COc1ccc2nsnc2c1Cl", "cytotoxicity": "2.6%"}
{"smiles": "COc1cccc2c1C(=O)c1c(O)c3c(c(O)c1C2=O)C[C@@](O)(C(C)=O)C[C@@H]3O[C@H]1C[C@H](N)[C@H](O)[C@H](C)O1", "cytotoxicity": "106% (active)"}
{"smiles": "N#Cc1c(NC(=O)CN2CCOCC2)oc(-c2ccccc2)c1-c1ccccc1", "cytotoxicity": "10.6%"}
{"smiles": "Cc1nc(-c2ccc(C(=O)O)cc2)cs1", "cytotoxicity": "-9.4%"}
{"smiles": "CCCCNc1ncnc2c1cnn2-c1ccccc1", "cytotoxicity": "61.8% (active)"}
{"smiles": "O=C(COc1ccc(Cl)cc1Cl)NCCCn1ccnc1", "cytotoxicity": "1.3%"}
{"smiles": "COC(=O)c1cccc(NC(=O)CSc2nnc(COc3ccccc3)n2C)c1", "cytotoxicity": "8.3%"}
{"smiles": "Cc1cc(C)cc(NC(=O)c2nnn(Cc3cc(C)ccc3C)c2N)c1", "cytotoxicity": "54.9% (active)"}
{"smiles": "CCN(c1ccccc1)S(=O)(=O)c1ccc(C(=O)Nc2nnc(COC)o2)cc1", "cytotoxicity": "44.5%"}
{"smiles": "CCN(CC)c1ccc(NC(=O)C2CCCN(S(=O)(=O)c3cccnc3)C2)c(C)c1", "note": "(stereo unspecified)", "cytotoxicity": "-9.5%"}
{"smiles": "Cc1ccccc1CS(=O)(=O)Cc1ccc(C(=O)NCCCN2CCCC2=O)o1", "cytotoxicity": "-10.2%"}
{"smiles": "CCCn1nnnc1SCC(=O)c1ccc(NC(C)=O)cc1", "cytotoxicity": "-3.8%"}
{"smiles": "OCCN(CC(O)Cn1ccc2ccccc21)CC(O)Cn1ccc2ccccc21", "note": "(stereo unspecified)", "cytotoxicity": "29.1%"}
{"smiles": "CN(C)c1ncc(C(=O)O)cn1", "cytotoxicity": "21.7%"}
{"smiles": "O=C(CCc1ccccc1)Nc1ccc(N2CCOCC2)cc1", "cytotoxicity": "2.6%"}
{"smiles": "Cc1noc(C)c1COC(=O)CCCOc1ccc(Cl)cc1Cl", "cytotoxicity": "5.6%"}
{"smiles": "O=C(O)c1cccc(Cn2cc(Br)cn2)c1", "cytotoxicity": "-3.7%"}
{"smiles": "CC(=O)N(CCc1ccccc1C)Cc1cc2cc3c(cc2[nH]c1=O)OCO3", "cytotoxicity": "53.3% (active)"}
{"smiles": "Nc1c(NCCCN2CCOCC2)c2ccccc2oc1=O", "cytotoxicity": "6.2%"}
{"smiles": "CCn1nnnc1SCCSc1nnnn1CC", "cytotoxicity": "9.6%"}
{"smiles": "COc1ccc(CNC(=O)Cc2ccc(OC)c(S(=O)(=O)N3CCOCC3)c2)cc1", "cytotoxicity": "3.6%"}
{"smiles": "OC(COCc1cccs1)CN1CCN(c2ccccn2)CC1", "note": "(stereo unspecified)", "cytotoxicity": "2.8%"}
{"smiles": "COc1cccc(OC)c1OCCCSc1nc(C)cc(=O)[nH]1", "cytotoxicity": "6.8%"}
{"smiles": "CCOc1cc(NC(=O)c2ccco2)c(OCC)cc1NC(=O)c1cc(OC)c(OC)c(OC)c1", "cytotoxicity": "7.5%"}
{"smiles": "CCC(c1nnnn1Cc1ccco1)N(CCc1ccccc1)Cc1cc2cc(C)ccc2[nH]c1=O", "note": "(stereo unspecified)", "cytotoxicity": "36%"}
{"smiles": "O=c1c2ccccc2nc(-c2ccccc2)n1CCCn1ccnc1", "cytotoxicity": "-22.7%"}
{"smiles": "CCOC(=O)N1CCN(C(=O)c2cnn3c(C(F)F)cc(-c4ccc(C)cc4)nc23)CC1", "cytotoxicity": "4.7%"}
{"smiles": "Cc1ccc(NC(=O)c2oc3ccccc3c2NC(=O)c2ccc3c(c2)OCO3)cc1", "cytotoxicity": "-7.7%"}
{"smiles": "O=C(CCN1C(=O)C2C3C=CC(C3)C2C1=O)NCc1cccnc1", "note": "(stereo unspecified)", "cytotoxicity": "-6.8%"}
{"smiles": "CC(C)Cc1nc(N2CCOCC2)c(C#N)c2c1CCC2", "cytotoxicity": "64.8% (active)"}
{"smiles": "Cn1c(Cn2c(=O)sc3ccccc32)nnc1SCC(=O)N1CCN(c2ccccc2)CC1", "cytotoxicity": "8.3%"}
{"smiles": "O=C(CN(Cc1ccco1)C(=O)CNS(=O)(=O)c1ccc(F)cc1)NCc1ccc(F)cc1", "cytotoxicity": "1.2%"}
{"smiles": "CCOc1ccccc1Nc1nnc(SCc2ccc(C(=O)OC)o2)s1", "cytotoxicity": "57.3% (active)"}
{"smiles": "COc1cccc(OC)c1-c1nn2c(-c3ccccc3Cl)nnc2s1", "cytotoxicity": "17.5%"}
{"smiles": "CCN(C(=O)COc1ncnc2ccc(Br)cc12)C1CCS(=O)(=O)C1", "note": "(stereo unspecified)", "cytotoxicity": "-5.5%"}
{"smiles": "CCn1c2ccccc2c2cc(NC(=O)CSc3nnnn3-c3ccccc3)ccc21", "cytotoxicity": "5.6%"}
{"smiles": "Cc1ccc(S(=O)(=O)c2c(C)nn(C(C)(C)C)c2OC(=O)c2ccco2)cc1", "cytotoxicity": "5.7%"}
{"smiles": "C=CCN1C(=O)c2ccccc2Sc2ccc(C(=O)N3CCN(C)CC3)cc21", "cytotoxicity": "-13.7%"}
{"smiles": "CCCOc1cccc(C(=O)Nc2cccc(NC(=O)c3ccco3)c2)c1", "cytotoxicity": "7.4%"}
{"smiles": "CCN(CC)CCCN1C(=O)C(=O)/C(=C(/O)c2cc(C)ccc2C)C1c1cccnc1", "note": "(stereo unspecified)", "cytotoxicity": "-4.8%"}
{"smiles": "Cc1ccc(NC(=O)c2ccco2)c(NC(=O)c2cccs2)c1", "cytotoxicity": "-4.8%"}
{"smiles": "c1ccc(-c2ccc(-c3nc(-c4ccccn4)no3)cc2)cc1", "cytotoxicity": "-2.8%"}
{"smiles": "CN(C)CCCN1c2ccccc2Sc2ccccc21", "cytotoxicity": "56.1% (active)"}
{"smiles": "CCOC(=O)CCc1c(C)n(CC)c2ncnn2c1=O", "cytotoxicity": "2.5%"}
{"smiles": "CCOC(=O)N1CCN(Cc2nc(-c3ccccc3)no2)CC1", "cytotoxicity": "11.5%"}
{"smiles": "CCOC(=O)c1ccc(NC(=O)CCc2nc(-c3ccccc3)no2)cc1", "cytotoxicity": "-8%"}
{"smiles": "COc1cc(C2C(C(=O)OC(C)C)=C(C)Nc3[nH]c(=O)[nH]c(=O)c32)ccc1O", "note": "(stereo unspecified)", "cytotoxicity": "-5.8%"}
{"smiles": "COC(=O)C1=C(C)N=c2s/c(=C/c3ccoc3)c(=O)n2C1c1ccccc1", "note": "(stereo unspecified)", "cytotoxicity": "8.9%"}
{"smiles": "Cc1ccc(-c2csc3nnc(SCC(=O)Nc4nsc(-c5ccccc5)n4)n23)cc1", "cytotoxicity": "-0.3%"}
{"smiles": "Cn1nc(-c2ccc(N3CCCCC3)c(NC(=O)c3ccco3)c2)c2ccccc2c1=O", "cytotoxicity": "57.8% (active)"}
{"smiles": "Cc1cc2c(cc(C(=O)OCC(=O)NCc3cccs3)n2C(C)C)o1", "cytotoxicity": "59.5% (active)"}
